The list is not random: actives were taken first. Their share in the collection is about 7.6%.
SW480 rerep – induces DNA re-replication in SW480 colon adenocarcinoma cells | SW480 DNA re-replication, Hoechst DNA content imaging, 48 h | Potency, µM (doses to about 46.1 µM), for inactives: at the highest dose re-replication activation, most hits filed as activators | hit rate 1.8% among 340,000; note: potency is the fitted concentration of half-maximal effect; % of control where 0% means no effect; nearly all actives have a fitted effect of over 55% in size
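SW480 cells exposed to compounds for 48 hr at 37 C, 5% CO2, then Hoechst-stained 40 min. Nuclear DNA content imaged by fluorescence scanning (405 nm excitation, 500-530 nm emission); re-replication scored as increased high-intensity nuclei.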
MCF10A rereplic – DNA re-replication induction in MCF 10a cells; MCF 10A DNA re-replication, Hoechst nuclear intensity, 48 h; Potency, µM (top dose mostly 46.1 µM), without a hit: at the top dose activity, positive = re-replication, hits mostly activators; hit rate 2.9% among 350,000; note: potency is the fitted concentration of half-maximal effect; % of control where 0% means no effect; nearly all actives have a fitted effect of over 50% in size
KB-3-1 cytotox – KB-3-1 parental cell cytotoxicity | KB-3-1 viability, CellTiter-Glo ATP luminescence, 72 h | Potency, µM (series often up to 46.1 µM), actives largely listed as cytotoxic | hit rate 1.4% among 400,000; note: potency is the fitted concentration of half-maximal effect; % is set by controls: 0 for no effect and ±100 for the full control effect; nearly all actives have a fitted effect of over 60% in size
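Here the drug-naive KB-3-1 line serves as comparator for MDR sub-line selectivity; cells received compound titrations, 72 h at 37 °C, then CellTiter-Glo readout.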
KB-V1 cytotox – KB-V1 MDR subline cytotoxicity; KB-V1 MDR cells viability, CellTiter-Glo, 72 h; Potency, µM (top dose mostly 46.1 µM), usual class: cytotoxic; hit rate 3.4% among 400,000; AID 1347076; note: potency is the fitted concentration of half-maximal effect; % is set by controls: 0 for no effect and ±100 for the full control effect; nearly all actives have a fitted effect of over 60% in size
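Drug-selected KB-V1 cells, grown in DMEM lacking phenol red with 10% FBS, receive compound titrations; after three days at 37 degrees C, surviving cell ATP is quantified by CellTiter-Glo luminescence and responses normalized and curve-fitted.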
KCNH2 3.1 inh – KCNH2 3.1 (human) potassium channel inhibition; U2OS KCNH2 3.1, thallium flux FluxOr; stronger effect = lower value; activity change, % (tested at about 1.8 µM); hit rate 0.95% among 340,000; AID 720553;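 active = maximum activity change below -70%; inconclusive = maximum activity change from -70% to -50%; inactive = maximum activity change above -50%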;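 note: thallium influx rate constant from kinetic fluorescence after stimulation buffer; % is set by controls: 0 for no effect and ±100 for the full control effect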
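Measured as rate of thallium-driven FluxOr signal in transduced U2OS cells carrying the 3.1 channel, read kinetically for 2 min upon stimulation; values are rate constants scaled to DMSO control wells.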
KCNH2 WT inh – KCNH2 (human, wildtype) channel inhibition; Q12809; U2OS, BacMam KCNH2, thallium flux FluxOr; stronger effect = lower value; activity change, % at 1.84 µM; hit rate 0.37% among 340,000; AID 720551;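 active = maximum activity change below -70%; inconclusive = maximum activity change between -70% and -50%; inactive = maximum activity change above -50%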; note: % is set by controls: 0 for no effect and ±100 for the full control effect
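U2OS cells were transduced with wild-type KCNH2 virus (2.03 x 10^8 / mL) for 4 h at room temperature, then cultured overnight at 37 C. Thallium flux was read with FluxOr dye. Rate constants were normalized to DMSO controls.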
* marks the source's active call; other numbers are inactive results; i = inactive; ? = inconclusive; · = no result given; [ ] = another dose, or the depositor's remark. Unless noted, calls come from the whole dose curve; as a rule, active = well fitted curve in the direction sought with a large enough effect; inconclusive = small, poorly fitted or top-dose-only effect, or another doubt; inactive = no such curve, though single readings can be large; an effect the other way counts as inactive or inconclusive.

SMILES	SW480 rerep	MCF10A rereplic	KB-3-1 cytotox	KB-V1 cytotox	KCNH2 3.1 inh	KCNH2 WT inh
CC(C)c1ccc(-c2csc3ncnc(N4CCN(C)CC4)c23)cc1	5%	?	i	i	-6	-4
O=C(COc1ccccc1)N(Cc1nnc(-c2ccccc2Cl)o1)C1CC1	-1%	3%	i	i	-4	38
O=C(Cn1nnc(-c2ccc(C(F)(F)F)cc2)n1)NCCc1ccccc1	·	·	i	?	·	·
COC(=O)c1ccc(N2CCN(C)CC2)c(NC(=O)c2cc3ccccc3o2)c1	-4%	1%	i	3.3µM*	-2	6
CCC(CC)c1nnc(NC(=O)c2cc(C(=O)OC)cc([N+](=O)[O-])c2)s1	6%	15%	i	i	4	4
Cn1c(-c2ccc(C#N)cc2)c(C#Cc2ccccc2)c2ccccc21	1.3µM*	?	i	i	-13	3
O=C(O)c1cccc(NC(=O)c2cccc(S(=O)(=O)Nc3cccc(F)c3)c2)c1	·	·	i	i	·	·
C1=Nc2ccccc2/C1=C/c1c[nH]c2ccccc12	·	·	?	i	·	·
Cc1ccc(/C=N/NC(=O)C2COc3ccccc3O2)s1 (stereo unspecified)	2.8µM*	1.8µM*	2.1µM*	?	-4	-8
CC(C)C(=O)N1CCC1(C)C(=O)Nc1ccc2cn[nH]c2c1 (stereo unspecified)	·	·	i	?	·	·
O=C(NCCc1nc2ccccc2[nH]1)/C(=C/c1ccco1)NC(=O)c1ccccc1Br	15%	0%	i	i	-23	-6
COc1cccc(OC)c1-c1nn2c(-c3cc(-c4ccccc4)n[nH]3)nnc2s1	9.2µM*	15µM*	?	?	0	6
COc1ccc(OCc2cc(=O)c3ccc4c(c3o2)C=CC(C)(C)O4)cc1OC	-51%	16%	i	i	-16	7
COc1ccc(CNC(=O)Cn2c(=O)oc3ccccc32)cc1OC	-4%[9.22 µM]	-2%	i	i	0	-14
Cc1cccc(CSc2ncnc3c2cnn3Cc2ccccc2)c1	13%	?	?	15µM*	13	8
CC(C)=CCC/C(C)=C/C=N/NC(=O)c1ccc([N+](=O)[O-])cc1	10%	?	i	?	-22	1
CCOc1ccc(CCNC(=O)CN(C)S(=O)(=O)c2cccs2)cc1OCC	1%	6%	i	4.6µM*	-16	-6
CCCCN(CC)S(=O)(=O)c1ccc(C(=O)Nc2nnc(CSC)o2)cc1	?	?	?	i	-11	19
COc1cc(C2C(c3ccccc3)C(c3cc(OC)cc(=O)o3)C2c2ccccc2)oc(=O)c1 (stereo unspecified)	6%	?	i	6.5µM*	-3	-5
Fc1ccc2c(c1)C1OCCCC1C(c1ccccc1)N2 (stereo unspecified)	?	6.5µM*	i	i	1	7
CCNc1nc2c(c(=O)[nH]c(=O)n2C)n1CC(C)C	-5%	15%	?	i	18	-2
CS(=O)(=O)c1ccc(S(=O)CC(=O)Oc2ccc(Cl)cc2)c([N+](=O)[O-])c1 (stereo unspecified)	6.5µM*	4.6µM*	21µM*	?	17	3
CCOC(=O)c1sc2nccc(N(C)C)c2c1N=CNOCc1c(F)cccc1Cl	?	15µM*	i	?	10	6
CCOc1ccc(NC(=O)CC2C(=O)N(CC)C(=S)N2CCN2CCOCC2)cc1 (stereo unspecified)	-3%	-3%	i	?	-88*	0
Cc1ccc2nc(SCn3nnc4ccccc4c3=O)[nH]c2c1	0%	?	i	23µM*	-3	7
SMILES	SW480 rerep	MCF10A rereplic	KB-3-1 cytotox	KB-V1 cytotox	KCNH2 3.1 inh	KCNH2 WT inh
CN(C)S(=O)(=O)c1ccc(NC(=S)NC(=O)C2CCC2)cc1	-8%	14%	i	i	8	-8
CCN(CC)S(=O)(=O)c1ccc(C)c(NC(=S)N2CCN(Cc3ccc4c(c3)OCO4)CC2)c1	-5%	?	23µM*	?	6	13
O=C(CSc1ncccn1)NC(=O)Nc1ccc2c(c1)OCCO2	-15%	-4%	i	i	2	-7
Cc1ccc(C(=O)N/C(=C\c2ccc(F)cc2)C(=O)NCCCn2ccnc2)cc1	-11%	0%	i	i	-114*	-95*
COc1cc(C2C(C#N)=C(N)Oc3cc4c(cc32)OCO4)cc(OC)c1OC (stereo unspecified)	?	?	0.0052µM*	0.23µM*	31	4
CC12CC3CC(C)(C1)CC(C(=O)N1CCN(C(=O)C4CCCO4)CC1)(C3)C2 (stereo unspecified)	-3%	-1%	i	i	4	-8
NNc1nc2cccnc2n(CCNc2ncc(C(F)(F)F)cc2Cl)c1=O	1%	21µM*	?	?	9	-16
Cc1ccc(-c2nn(-c3ccccc3)cc2/C=C/C(=O)Nc2nccs2)cc1	3%	?	i	i	3	-1
CCN(CC)C(=O)CSc1nnc(COc2ccc(OC)cc2)n1N	-1%	-4%	i	i	-9	0
CC(=O)Nc1cccc(NC(=O)CSc2nc3c(c(=O)n(C)c(=O)n3C)n2C)c1	-17%	-4%	i	i	0	-8
CCC(c1ccccc1)c1nnc(NC(=O)c2ccco2)s1 (stereo unspecified)	-9%	-3%	i	i	-117*	0
CC(=O)c1c(C)nc2ccccn12	-1%	3%	i	i	-43	2
COc1ccc(C(CNC(=O)/C=C/c2c(Cl)nc3ccccn23)N(C)C)cc1 (stereo unspecified)	0%	2%	i	i	-87*	-1
CCC(=O)NC(c1ccc([N+](=O)[O-])cc1)c1c(O)ccc2ccccc12 (stereo unspecified)	0%	?	i	i	-8	-3
COc1ccccc1[C@@H]1C(c2ccccc2)=NN(c2ccc(Br)cc2)[C@H]1C(=O)N1CCOC1=O	?	3.3µM*	i	i	-40	-2
COc1nc(-c2ccccc2)ccc1-c1noc(-c2ccccc2Br)n1	·	·	i	i	·	·
Cc1ccc(S(=O)(=O)N(C)C)cc1NC(=O)C1CCCCC1	-6%	-3%	?	i	2	25
O=[N+]([O-])c1ccc(Cl)c(NC2=NCCCCC2)c1	14%	0%	i	i	3	-3
O=C1c2cccc(OCC(=O)N3CCCc4ccccc43)c2CCN1Cc1ccc(F)cc1	10%	15µM*	?	9.2µM*	-6	30
O=C(NCC(c1cccs1)N1CCOCC1)c1ccccc1NS(=O)(=O)c1ccc(Cl)c([N+](=O)[O-])c1 (stereo unspecified)	-4%	15µM*	i	?	9	3
CCOc1cccc2sc(N(CCCN(C)C)C(=O)c3ccc(S(=O)(=O)N(C)c4ccccc4)cc3)nc12	-2%	4%	?	i	-85*	-106*
Cc1cccc(NC(=O)Cn2nnc(C(=O)NCc3cccs3)c2N)c1	·	·	i	i	·	·

From PubChem BioAssay
